# Experimental data: PubChem BioAssay AID977607 (Broad Institute, 2014)
# Hit rate of the full screen: of about 1,500 compounds, about 460 (31%) were called active. Not shown: some 1% with an inconclusive outcome. Only a sample is shown. Results with a measured potency or affinity are listed apart. A number with no mark means an inactive call.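 The calls were made as follows: active = curve reaches 40% activation over neutral controls at an AC40 no higher than the top valid tested concentration; inconclusive = no clear call, values can overlap the other calls; inactive = signal moving opposite to the expected increase, and the rest.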
# Assay: GLuc-reported insulin release enhancers, glucose-stimulated beta cells – cell-based, INS-1E, Gaussia luciferase, luminescence, cherry-pick, set 2, dose response (AID 977607);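 also: 0% = median of the plate neutral control wells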
# Conditions: INS-1E GLuc insulin secretion reporter, 2-3 h, hits give high values; at 35 µM, 100% = signal doubled over neutral wells unless noted
row,SMILES,max activation
1,COc1ccc(Nc2c3c(nc4ccccc24)CCC3)cc1,"-16.4% [at 0.046 µM, 100% = signal doubled over neutral wells]"
2,c1csc(CNc2nc(Oc3ccncc3)c3sccc3n2)c1,"-17.1% [at 0.0016 µM, 100% = signal doubled over neutral wells]"
3,CN1CCCCC(NC(=O)c2ccccc2)C1=O (stereo not drawn),"-13.5% [at 0.42 µM, 100% = signal doubled over neutral wells]"
4,COc1ccc(S(=O)(=O)Nc2ccc3c(c2)OCO3)cc1OC,-21.1%
5,Cc1cccc(C)c1-n1nnnc1C1(C)CCC(=O)N1Cc1cccs1 (stereo not drawn),25.2%
6,CCOc1cc(CNc2cccc3[nH]c(C)nc23)ccc1OC,"-11.6% [at 0.0016 µM, 100% = signal doubled over neutral wells]"
7,CCN(CC)C(=O)Cn1cc(C(=O)C(=O)N2CCN(Cc3ccccc3)CC2)c2ccccc21,-19.3%
8,CC(=O)N1CCN(c2nnc(-c3ccc(C)cc3)c3ccccc23)CC1,"-19.3% [at 3.8 µM, 100% = signal doubled over neutral wells]"
9,Cc1ncc(N=Nc2ccc(F)cc2)c(-c2ccc(Cl)cc2)n1,105%
10,CC(=O)Nc1nc(NCc2ccccc2Cl)n(-c2ccccc2)n1,"-19.9% [at 0.135 µM, 100% = signal doubled over neutral wells]"
11,COc1ccc(CCNC(=O)CCn2c(=O)c3cccn3c3cccnc32)cc1OC,"27.2% [at 11 µM, 100% = signal doubled over neutral wells]"
12,CCCn1c(O)c(N=NC(=O)c2cccnc2)c2cc(Br)ccc21,-23%
13,Cc1cc(=O)n(Cc2ccccc2)c2ccccc12,22.3%
14,COc1ccc(N/C=C/C(=O)c2ccc(Cl)cc2)cc1,"-21.2% [at 0.42 µM, 100% = signal doubled over neutral wells]"
15,Cc1ccc(S(=O)(=O)Nc2nc(C)cc(NN)n2)cc1,"-19.8% [at 0.015 µM, 100% = signal doubled over neutral wells]"
16,Cc1c(C)c2c(OCC(=O)O)cc3c(c2oc1=O)CCC(C)(C)O3,"-24.4% [at 0.135 µM, 100% = signal doubled over neutral wells]"
17,COc1cc2c(cc1OC)C(Cc1ccc(O)cc1)NCC2 (stereo not drawn),"24.7% [at 0.0016 µM, 100% = signal doubled over neutral wells]"
18,COc1cc2c(cc1OC)C(Cc1ccc(O)cc1)N(C)CC2 (stereo not drawn),"-15.9% [at 0.0016 µM, 100% = signal doubled over neutral wells]"
